RORg inh: inhibitors of mouse ROR gamma transcriptional activity | P51450 | Drosophila S2 Gal4-RORgamma UAS-luciferase reporter, 20 h | Potency, µM (doses to about 53.6 µM), inactives show top-dose activity change, negative = inhibition, usual class: inhibitors | 310,000 tested, 5.4% active | AID 2551; also: nearly all actives have a fitted effect of over 60% in size
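Stably transfected Drosophila Schneider cells are the test system, with ROR gamma fused to Gal4 and luciferase under UAS control; luminescence is read after 20 hr of 700 uM copper sulfate induction at ambient temperature.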
VP16 counter: Gal4-VP16 reporter inhibition counter-screen; Drosophila S2 Gal4-VP16 UAS-luciferase, luminescence, 20 h; Potency, µM (top dose mostly 53.6 µM), for inactives: at the top dose activity, negative = inhibition, hits mostly inhibitors; 310,000 tested, 3.5% active; AID 2546;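 also: Gal4-VP16 expression switched on by copper sulfate through the metallothionein promoter; nearly all actives have a fitted effect of over 50% in size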
ALOX12 inh: ALOX12 (human) lipoxygenase inhibition; P18054; purified 12hLO, xylenol orange hydroperoxide absorbance; Potency, µM (doses to about 108 µM), for the others: at the highest dose activity change, negative = inhibition, hits mostly inhibitors; 580,000 tested, 1.1% active; AID 1671190
Target sequence (P18054 whole entry, looked up): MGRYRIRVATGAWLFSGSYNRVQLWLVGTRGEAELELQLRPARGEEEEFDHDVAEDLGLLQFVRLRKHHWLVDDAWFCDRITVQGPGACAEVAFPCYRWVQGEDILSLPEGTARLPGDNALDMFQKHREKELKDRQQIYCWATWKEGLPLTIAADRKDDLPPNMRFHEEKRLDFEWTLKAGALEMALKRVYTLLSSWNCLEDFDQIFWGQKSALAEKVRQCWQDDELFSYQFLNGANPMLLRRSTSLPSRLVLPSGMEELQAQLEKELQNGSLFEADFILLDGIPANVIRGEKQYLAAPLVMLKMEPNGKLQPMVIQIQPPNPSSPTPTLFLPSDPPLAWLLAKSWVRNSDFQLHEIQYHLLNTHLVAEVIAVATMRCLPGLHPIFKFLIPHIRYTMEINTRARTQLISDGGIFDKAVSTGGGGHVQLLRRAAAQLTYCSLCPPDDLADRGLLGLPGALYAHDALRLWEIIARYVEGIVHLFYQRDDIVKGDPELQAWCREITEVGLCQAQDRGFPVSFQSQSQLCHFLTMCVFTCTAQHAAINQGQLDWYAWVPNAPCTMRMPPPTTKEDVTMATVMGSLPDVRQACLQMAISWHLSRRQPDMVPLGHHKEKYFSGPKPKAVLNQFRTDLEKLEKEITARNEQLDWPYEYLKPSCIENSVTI
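Hydroperoxide product was detected by ferrous iron/xylenol orange as the 573 to 405 nm absorbance ratio. Arachidonic acid at 40 uM (final) was turned over for 30 min at room temperature by 150 nM human 12hLO, pH 7.0 Hepes buffer, after 15 min compound preincubation.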
TDP1 cell CPT: growth inhibition of DT40 Tdp1-/-;hTDP1 cells with camptothecin (screen for TDP1 inhibitors); 420,000 tested, 12% active; chicken DT40 Tdp1-/-;hTDP1 cells + 20 nM CPT, ATP luminescence, 48 h; Potency, µM (titrated, usually from 46.2 µM), for inactives: at the top dose activity change, negative = growth inhibition, hits mostly inhibitors; also: nearly all actives have a fitted effect of over 55% in size
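Chicken DT40 Tdp1-/- cells stably complemented with human TDP1 were seeded at 400 cells/well in medium containing 20 nM camptothecin, exposed to pin-transferred compounds, and grown at 37 °C for at least 48 hr. Viability was read as ATP luminescence.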
TDP1 cell noCPT: qHTS for Inhibitors of human tyrosyl-DNA phosphodiesterase 1 (TDP1): qHTS in cells in absence of CPT; DT40 Tdp1-/- hTDP1 cells, no CPT, ATP luminescence, 48 h; Potency, µM (highest dose often 46.2 µM), without a hit: top-dose activity change, negative = growth inhibition, usual class: inhibitors; 420,000 tested, 15% active; AID 686978, 2013; also: nearly all actives have a fitted effect of over 55% in size
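Compound effects on proliferation are scored in DT40 Tdp1-/-;hTDP1 cells in the absence of CPT. ATP levels (CellTiter-Glo luminescence) are recorded after a ≥48 hr, 37 °C incubation.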
ELG1 repair inh: blocks ELG1-dependent DNA repair in HEK293T cells | HEK293T ELG1-luciferase reporter, luminescence, 16 h; DNA damage induced by 5-fluorouridine | Potency, µM (top dose mostly 46.1 µM), for the others: top-dose activity change, negative = inhibition, hits mostly inhibitors | 330,000 tested, 2.3% active | AID 504467; also: nearly all actives have a fitted effect of over 55% in size
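Reporter activity after DNA damage by 5-fluorouridine is monitored. Compound-treated cells incubate 16 hr at 37 °C, then ONE-Glo is added for 30 min before luminescence reading.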
An asterisk follows results filed as active; i = inactive; ? = inconclusive; · = no result shown; [ ] = dose if it differs, or a comment. In the library only some 15% were active in any assay of this set; here they are far more common. Calls follow the shape of the dose curve; as a rule, active = well fitted curve in the direction sought with a large enough effect; inconclusive = small, poorly fitted or top-dose-only effect, or another doubt; inactive = no such curve, though single readings can be large; an effect the other way counts as inactive or inconclusive. % is scaled to controls: 0 for no effect and ±100 for the full control effect; potency is read from the fitted curve at half-maximal effect.

SMILES	RORg inh	VP16 counter	ALOX12 inh	TDP1 cell CPT	TDP1 cell noCPT	ELG1 repair inh
CC(=O)Nc1cccc(-c2ccnc3c2CC(C(=O)NCCN(C)C)O3)c1 (centres undefined)	·	·	-1%	-26%	-1%	·
COc1cccc(-c2nc3cc(NC(=O)c4ccc(C)c([N+](=O)[O-])c4)ccc3o2)c1	·	·	45µM*	·	·	·
Cc1ccc(OCCCOc2ccccc2/C=N/NC(=O)c2cccc(Cl)c2)c(C)c1	·	·	-4%	·	·	·
Cc1ccccc1CN1CCN(C/C=C/c2ccccc2)CC1	?	5%	·	?	?	0%
CCN(CC)S(=O)(=O)c1ccc(NS(=O)(=O)c2ccc3ccccc3c2)cc1	·	·	-13%	·	·	·
Cc1sc2ccn(Cc3ccc(F)cc3)c(=O)c2c1C(=O)NC1CCCC1	·	·	61%	·	·	·
COc1ccccc1N1CN(CCCN(C)C)Cn2c1nc(C)c(C)c2=O	·	·	-6%	·	·	·
COCCNc1nc(-c2cccc(OC)c2)nc2ccccc12	1%	3%	?	18µM*	6.5µM*	·
Cn1c(CN2CCCCC2)nc2cc(NC(=O)c3cccs3)ccc21	-12%	-3%	6%	?	-24%	0%
COc1ccc2c(C)c(CCC(=O)Nc3ccccc3OC)c(=O)oc2c1	·	·	18%	·	·	·
Cc1cc(C2CC(C(=O)NCc3cccc(F)c3)CN(C(=O)C3CC3)C2)ccc1F (centres undefined)	·	·	2%	·	·	·
COc1cc(/C=N/NC(N)=S)ccc1OCc1ccc(C)cc1	7.1µM*	8.9µM*	45µM*	5.2µM*	10µM*	?
COc1cc2c(cc1OC)C(C)N(C(=O)c1cc(C)on1)CC2 (centres undefined)	-15%	5%	3%	0.82µM*	1µM*	9%
CC(C)(C)[C@@H]1COC(=O)[C@H](Cc2ccc(F)cc2)CC/C=C\C[C@H](CC(=O)N(CCO)Cc2ccccc2)C(=O)N1	·	·	0%	9.2µM*	9.2µM*	?
O=C(Nc1cc(S(=O)(=O)N2CCCCC2)ccc1Cl)c1ccccc1NS(=O)(=O)c1ccc(F)cc1	?	5.6µM*	?	5.2µM*	2.6µM*	4.1µM*
CC(=O)N1c2ccc(S(=O)(=O)NCCC(=O)Nc3ccc(OC(F)(F)F)cc3)cc2CC1C (centres undefined)	-5%	?	2%	18µM*	?	?
Cc1ccc(-c2cc(C(=O)N/N=C/c3c[nH]c4ccccc34)n[nH]2)o1	?	2%	7%	?	?	?
Cc1ccc(C)n1C1C(=O)N(Cc2ccc(C(C)C)cc2)c2ccc(OC(F)(F)F)cc21 (centres undefined)	·	·	16µM*	·	·	·
CC(=O)Nc1ccccc1N(C)S(=O)(=O)c1ccc(C)cc1	45%	?	4%	23µM*	23µM*	?
CSc1ccc(/C=C/C(=O)c2ccc(O)cc2)cc1	0.5µM*	1.1µM*	?	18µM*	-84%	?
CCCCC[C@@H](C)N1C[C@H](COCc2ccccc2)Oc2cc(N3CC[C@@H](O)C3)ccc2S1(=O)=O	·	·	?	?	21µM*	·
O=C(N/N=C/c1ccc(O)cc1O)C1CC1	·	·	i	4%	9%	·
CC1CCCC=CC2CC(OC(=O)CN(C)C)CC2C(O)C=CC(=O)O1 (centres undefined)	·	·	-7%	0.92µM*	1µM*	·
CN(CC(=O)Nc1ccc(Cl)c(C(F)(F)F)c1)C(=O)CCNC(=O)c1ccco1	·	·	-14%	?	?	5%
Cc1nccc(-c2cccc(NC(=O)c3cccc[n+]3[O-])c2)n1	·	·	-24%	·	·	·
O=[N+]([O-])c1ccc(OC/C=C2\Oc3ccc([N+](=O)[O-])cc3C2N2CCOCC2)cc1 (centres undefined)	43%	10%	-14%	?	23µM*	?
CCCCn1c(CCNC(=O)CCC)nc2ccccc21	?	7%	17%	-24%	?	13%

Assay outcomes from PubChem BioAssay.
